FLuc counter – qHTS profiling assay for firefly luciferase inhibitor/activator using purifed enzyme and Km concentrations of substrates (counterscreen for miR-21 project) | Luciferin 4-monooxygenase (Photinus pyralis), P08659 | purified FLuc, Km substrates, luminescence inhibition | Potency, µM (top dose mostly 57.5 µM), for the others: at the top dose activity change, negative = inhibition, hits mostly inhibitors | hit rate 6.9% among 360,000 | AID 588342, 2011;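 further: plate controls were vehicle for no effect and reference inhibitor for full effect; nearly all actives have a fitted effect of over 55% in size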
Target sequence (P08659 whole entry, looked up): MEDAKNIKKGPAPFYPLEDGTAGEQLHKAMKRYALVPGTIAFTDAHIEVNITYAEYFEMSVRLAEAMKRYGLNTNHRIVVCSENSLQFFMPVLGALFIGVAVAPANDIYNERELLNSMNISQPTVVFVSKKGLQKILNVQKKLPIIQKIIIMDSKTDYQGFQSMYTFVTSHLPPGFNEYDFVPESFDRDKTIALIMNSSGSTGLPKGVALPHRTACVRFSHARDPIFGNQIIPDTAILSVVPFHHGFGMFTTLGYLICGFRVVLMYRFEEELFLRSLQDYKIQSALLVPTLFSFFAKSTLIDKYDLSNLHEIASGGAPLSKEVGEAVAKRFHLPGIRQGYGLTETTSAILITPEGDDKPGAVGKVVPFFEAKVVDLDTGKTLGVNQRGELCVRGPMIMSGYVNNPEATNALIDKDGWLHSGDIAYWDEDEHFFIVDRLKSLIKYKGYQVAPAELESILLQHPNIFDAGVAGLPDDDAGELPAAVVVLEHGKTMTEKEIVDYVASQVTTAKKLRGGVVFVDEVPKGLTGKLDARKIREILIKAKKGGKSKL
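Biochemical qHTS of compounds, final roughly 60 µM downward over six points, against 10 nM purified firefly luciferase using Km concentrations of substrates (10 uM D-luciferin, 10 uM ATP) in Tris acetate pH 7.5 buffer; luminescence output.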
ELG1 genotox – qHTS screen for small molecules that induce genotoxicity in human embryonic kidney (HEK293T) cells expressing luciferase-tagged ELG1 | HEK293T ELG1-luciferase reporter, luminescence, 16 h | Potency, µM (series often up to 46 µM), without a hit: top-dose activity change, positive = activation, usual class: activators | hit rate 1.3% among 330,000 | AID 504466, 2011; further: % of control where 0% means no effect; nearly all actives have a fitted effect of over 60% in size
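Luminescence read-out: rising ELG1-luciferase signal, reflecting elevated ELG1 protein under genetic stress, flags genotoxic compounds. Cells were treated for 16 hr at 37 °C before ONE-Glo detection.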
NPC1 prom act – qHTS Assay for NPC1 Promoter Activators; Huh7 NPC1 promoter luciferase reporter, 24 h; Potency, µM (titrated, usually from 9.22 µM), for inactives: top-dose activation, usual class: activators; hit rate 2.4% among 320,000; AID 485313, 2010; further: % of control where 0% means no effect; nearly all actives have a fitted effect of over 60% in size
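Stably transfected Huh7 (NPC1 promoter→luciferase), 1500 cells/well in Opti-MEM + 10% FBS, 2 h settle, then compound 24 h at 37 °C. Luminescence after 10 min with Amplite reagent.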
Rab9 promoter act – qHTS Assay for Rab9 Promoter Activators; Huh7 Rab9 promoter-luciferase reporter, luminescence, 24 h; Potency, µM (series often up to 9.22 µM), inactives show top-dose activation, negative = inhibition, hits mostly activators; hit rate 2.8% among 320,000; AID 485297, 2010; further: % of control where 0% means no effect; nearly all actives have a fitted effect of over 60% in size
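Stable Rab9-luc Huh7, 1500 cells/well, 2 h settle; cmpd in DMSO, 24 h, 37 °C/5% CO2; luciferase reagent 10 min RT; luminescence.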
SMN2 splice enh – qHTS Assay for Enhancers of SMN2 Splice Variant Expression. HEK293 SMN2-luciferase splicing reporter, luminescence, 30-36 h. Potency, µM (doses to about 46.1 µM), inactives show at the highest dose activity change, positive = activation, usual class: activators. hit rate 2.8% among 210,000. AID 1458, 2008; further: % of control where 0% means no effect; nearly all actives have a fitted effect of over 55% in size
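qHTS luciferase splicing reporter: luminescence rises when SMN2 exon 7 is included in transfected HEK293 cells. Compound exposure lasted 30-36 h at 37C, with 4.5 mM final sodium butyrate as control, followed by a ONE-Glo read.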
ELG1 DNA repair – qHTS screen for small molecules that inhibit ELG1-dependent DNA repair in human embryonic kidney (HEK293T) cells expressing luciferase-tagged ELG1 | HEK293T ELG1-luciferase reporter, luminescence, 16 h; DNA damage induced by 5-fluorouridine | Potency, µM (titrated, usually from 46.1 µM), without a hit: at the top dose activity change, negative = inhibition, usual class: inhibitors | hit rate 2.3% among 330,000 | AID 504467, 2011; further: on the % scale 0 is the no-effect control and ±100 the full control effect; nearly all actives have a fitted effect of over 55% in size
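Reporter activity after DNA damage by 5-fluorouridine is monitored. Compound-treated cells incubate 16 hr at 37 °C, then ONE-Glo is added for 30 min before luminescence reading.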
An asterisk follows results filed as active; [ ] = remark or other dose. A selection: hits, their analogues and other compounds. The true share with any hit is near 9.2%. The call rests on the fitted dose curve; in most records, active means well fitted curve in the direction sought with a large enough effect; inconclusive means small, poorly fitted or top-dose-only effect, or another doubt; inactive means no such curve, though single readings can be large; an effect the other way counts as inactive or inconclusive. Potency means the concentration at half of the fitted maximal effect.

For C=CCN(C(=O)CCC(=O)Nc1cc(C)on1)C(C(=O)NC1CCCC1)c1ccc(CC)cc1 (stereo not drawn) the results were FLuc counter 2.9%, ELG1 genotox -0.6%, NPC1 prom act -0.2%, Rab9 promoter act 2.7% and ELG1 DNA repair -22.7%.
Screening CCC1CCCCN1C(=O)Cn1c(=O)n(CCCCCC(=O)NCc2ccccc2Cl)c(=O)c2sccc21 (stereo not drawn) returned FLuc counter inconclusive and SMN2 splice enh -0.8%.
Clc1ccc(CCNC(c2ccc(Cl)cc2)c2nnc(-c3ccccc3)o2)cc1 (stereo not drawn) was read as FLuc counter inconclusive and SMN2 splice enh -6.7%.
`Cc1nc(NCCOc2ccccc2)sc1C(=O)Nc1ccccc1` gave FLuc counter inconclusive, ELG1 genotox 27.5%, NPC1 prom act 2.82µM*, Rab9 promoter act inconclusive and ELG1 DNA repair inconclusive.
Screening COc1ccc2c(c1)c(CC(=O)Nc1nnc(C3CC3)s1)c(C)n2C(=O)c1ccc(Cl)cc1 returned FLuc counter -6.3%, ELG1 genotox -7.1%, NPC1 prom act -1.6%, Rab9 promoter act -1.1% and ELG1 DNA repair 5.8µM*.
Screening COc1ccc(S(=O)(=O)Nc2cc(-c3cn4cccc(C)c4n3)ccc2C)cc1C returned FLuc counter inconclusive and SMN2 splice enh 17.6%.
O=C(/C=C/c1c(C(=O)O)[nH]c2cc(Cl)cc(Cl)c12)Nc1ccccc1 was read as SMN2 splice enh -11.1%.
Screening CCN(CC)S(=O)(=O)c1cccc(-c2nnc(SCc3nc4ccccc4s3)o2)c1 returned FLuc counter 15.1µM*, ELG1 genotox 2.5%, NPC1 prom act 13.9%, Rab9 promoter act inconclusive, SMN2 splice enh -45.1% and ELG1 DNA repair inconclusive.
For Nc1nc(N)c2c(n1)CCCC2 the results were FLuc counter -0.5%, ELG1 genotox -0.6%, NPC1 prom act -7.1%, Rab9 promoter act -5.9% and ELG1 DNA repair 0.7%.
`CC#CC(=O)NCC1(N(C)Cc2ccccc2)Cc2ccccc2C1` gave FLuc counter 0.1%, ELG1 genotox -4.0%, NPC1 prom act -0.5%, Rab9 promoter act -2.0% and ELG1 DNA repair -11.9%.
`O=[N+]([O-])c1ccccc1-c1cc(-c2ccccc2O)n[nH]1` gave FLuc counter 8.49µM*, ELG1 genotox inconclusive, NPC1 prom act 14.1%, Rab9 promoter act inconclusive, SMN2 splice enh 3.55µM* and ELG1 DNA repair inconclusive.
`O=C(N/N=C/C(Br)=C/c1ccccc1)c1ccc([N+](=O)[O-])cc1` gave FLuc counter 1.8%, ELG1 genotox -0.1%[9.26 µM], NPC1 prom act -0.6%, Rab9 promoter act 0.0% and ELG1 DNA repair 0.0%.
For Cc1ccc2nc(-c3ccc(SCC(=O)O)nc3)[nH]c2c1 the results were FLuc counter 5.36µM*, ELG1 genotox 2.0%, NPC1 prom act -3.0%, Rab9 promoter act 5.7%, SMN2 splice enh 18.0% and ELG1 DNA repair inconclusive.
Screening Cc1sc(NC(=O)/C=C/c2ccc3c(c2)OCO3)nc1-c1ccccc1 returned FLuc counter 9.53µM*, ELG1 genotox 0.1%, NPC1 prom act -20.9%, Rab9 promoter act -24.0%, SMN2 splice enh -55.9% and ELG1 DNA repair 8.2µM*.
Screening CCOc1ccc(NC(=O)c2ccc3c(c2)nnn3C2CCCC2)cc1 returned FLuc counter -5.3%.
Cc1cc(C(=O)OCC(=O)Nc2cc(Cl)ccc2C)c(C)o1 was read as FLuc counter -0.5%, ELG1 genotox 3.9%, NPC1 prom act 1.1%, Rab9 promoter act 3.4% and ELG1 DNA repair 24.9%.
`O=C(O)CCNC(=O)OCC1c2ccccc2-c2ccccc21` gave FLuc counter -18.8%, ELG1 genotox -0.9%, NPC1 prom act 0.3%, Rab9 promoter act 5.7%[1.84 µM] and ELG1 DNA repair -11.6%.
`O=C(Cn1c(=O)n(Cc2nc(-c3ccccc3)no2)c(=O)c2ccccc21)Nc1cccc(C(F)(F)F)c1` gave FLuc counter -3.2%.
COc1ccc(-c2cc3ncnc(Cl)c3s2)cc1 was read as FLuc counter 3.38µM*, ELG1 genotox inconclusive, NPC1 prom act 3.55µM*, Rab9 promoter act inconclusive and ELG1 DNA repair inconclusive.
CCOC(=O)CNC(=O)c1sc2ncnc(N3CCc4ccccc4C3)c2c1C was read as FLuc counter -15.8%, ELG1 genotox -13.8%, NPC1 prom act -3.6%, Rab9 promoter act -1.2%, SMN2 splice enh 13.5% and ELG1 DNA repair 18.4µM*.
For CCCOC(=O)CSc1nc(N2CCOCC2)c2c(c1C#N)CC(C)(C)OC2 the results were FLuc counter -1.0%, ELG1 genotox -8.0%, NPC1 prom act 0.5%, Rab9 promoter act -7.0% and ELG1 DNA repair inconclusive.
`CCOC(=O)C1CCN(c2ncnc3c2c(-c2ccccc2)cn3-c2ccc(Cl)cc2)CC1` gave FLuc counter -3.6%.
Screening COc1ccc2c(c1)Cc1sc(NC(=O)c3cccs3)nc1-2 returned FLuc counter inconclusive, ELG1 genotox inconclusive, NPC1 prom act 3.98µM*, Rab9 promoter act 2.82µM*, SMN2 splice enh inconclusive and ELG1 DNA repair inconclusive.
`Cc1cccc(S(=O)(=O)Nc2ccc(-c3nc4ccc(C)cc4s3)cc2)c1` gave FLuc counter 3.01µM*, ELG1 genotox inconclusive, NPC1 prom act 2.82µM*, Rab9 promoter act 2.82µM*, SMN2 splice enh 11.2µM* and ELG1 DNA repair inconclusive.
Oc1c(N=NC(=S)Nc2ccccc2F)c2ccccc2n1Cc1ccccc1 was read as FLuc counter -1.0%, ELG1 genotox -12.5%, NPC1 prom act -6.5%, Rab9 promoter act -7.8%, SMN2 splice enh -36.6% and ELG1 DNA repair 8.2µM*.
COc1cc2ncc3c(-c4ccccc4)nn(-c4ccc(C)cc4)c3c2cc1OC was read as FLuc counter 2.7%.
For CCCCC(=O)NC(=S)Nc1cc(C(=O)O)ccc1OC the results were FLuc counter 4.4%, ELG1 genotox 0.8%, NPC1 prom act -2.1%, Rab9 promoter act -8.1%, SMN2 splice enh 2.9% and ELG1 DNA repair 3.8%.

Source: PubChem BioAssay
